Among the data in PubChem BioAssay (NCATS) are Potency, activation and outcome values, retold here.

The target in test [1] is Cytochrome P450 2C19 (Homo sapiens) (UniProt P33261). Description: qHTS Assay for Inhibitors and Substrates of Cytochrome P450 2C19 (AID 899). Also: nearly all actives have a fitted effect of over 60% in size. Also: potency is read from the fitted curve at half-maximal effect. An outline of the steps: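 Signal comes from luciferase acting on luciferin released by CYP2C19-mediated hydroxylation of Luciferin-H EGE, 10uM (KM). Assay mix: 5nM enzyme, 50mM KPO4; 60 min at 37C with NADPH regeneration. Data normalized against 57uM ketoconazole.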

Test [2] can be described thus: qHTS Assay for Identification of Small Molecule Agonists for Hypoxia Response Element Signaling Pathway (AID 914; active = well fitted activation curve with a large enough effect in the signal ratio, with a control signal flat, not every such curve was filed as active; the % refers to the signal ratio; also: potency is read from the fitted curve at half-maximal effect). To be noted: ME-180 (cervical carcinoma) HRE-bla reporter, beta-lactamase ratio, CoCl2, 17 h; activation: active compounds read high. In a few lines:
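HRE-bla ME-180 cells with beta-lactamase reporter under hypoxia response element, compounds with EC50 CoCl2 for 17 hours at 37 C. CCF4 substrate, 460nm/530nm emission ratio gave %Activity; AC50 from titration series.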

Test [3] deals with DNA dC->dU-editing enzyme APOBEC-3G (Homo sapiens) (UniProt Q9HC16). Description: qHTS for inhibitors of Vif-A3G interactions: Validation (AID 588379). In a few lines:
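HeLa cells stably expressing Vif and A3G-eYFP, 700 cells/well, incubated overnight at 37 deg C, then exposed to compound overnight at 37 deg C. Inhibition of Vif-mediated degradation read as increased yellow fluorescence (Ex 488/Em 500-530) by laser-scanning cytometry.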

Test [4] concerns the target Guanine nucleotide-binding protein G(i) subunit alpha-1 (Homo sapiens) (UniProt P63096). Description: qHTS Assay for Inhibitors of RGS12 GoLoco Motif Activity (Green Fluorophore) (AID 879).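 Also: negative values mean loss of peptide binding seen as reduced polarization.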 In a few lines: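 Fluorescence polarization assay: 50 nM Gαi1 with 10 nM FITC-labeled RGS12 GoLoco peptide in 10 mM Tris pH 7.5, 150 mM NaCl, 0.1 mM GDP, 0.05% NP40, 10 min at room temperature with compound.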

The nature of test [5]: qHTS Assay for Identification of Small Molecule Agonists for Thrombopoietin (TPO) Signaling Pathway (AID 917). In a few lines: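 We measured Glycoprotein IIb promoter–luciferase output in IL-3-starved Ba/F3 murine cells expressing the human TPO receptor after 24 hrs at 37 C with compounds and 26 pM TPO.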
Test [6] deals with Pyruvate kinase (Leishmania mexicana) (UniProt Q27686). Description: qHTS Validation Assay for Inhibitors of Leishmania Mexicana Pyruvate Kinase (AID 945). In a few lines: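 Eight-point qHTS titrations in triplicate, data normalized to DMSO neutral control. Reaction: 0.2 nM LmPYK E451W mutant, 0.5 mM PEP, 0.1 mM ADP, 7 mM MgCl2, pH 7.2, one hour at room temperature; luminescent ATP detection.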

In test [7] the target is Pyruvate kinase PKM (Homo sapiens) (UniProt P14618). Description: qHTS Assay for Activators of Human Muscle Pyruvate Kinase (AID 954; active = well fitted curve in the direction sought with a large enough effect, not every such curve was filed as active). In a few lines:
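Human PKM2 activity is measured as ATP generation, detected by luciferase-coupled luminescence. The enzyme (0.1 nM) acts on 0.5 mM PEP and 0.1 mM ADP for 1 h at ambient temperature; data are normalized to uninhibited and full-inhibition wells.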

The target of test [8] is Alpha-galactosidase A (Homo sapiens) (UniProt P06280). Description: Counterscreen for Glucocerebrosidase Inhibitors: qHTS Assay for Human alpha-Galactosidase at pH 4.5 (AID 992). An outline of the steps:
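Quantitative HTS: compounds tested from 0.7 nM up to 77 uM against 2 nM enzyme with 80 uM 4-MU alpha-D-galactopyranoside. The 20 min room-temperature reaction is stopped with 1M NaOH/1M glycine, pH 10.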

In test [9] the target is alpha-glucosidase (Oryza sativa, rice) (UniProt Q653V4). Description: Counterscreen for Glucocerebrosidase Inhibitors: qHTS Assay for Rice alpha-Glucosidase at pH 5.0 (AID 997). An outline of the steps: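 Rice alpha-glucosidase (4 nM final) with 400 uM 4-methylumbelliferyl-alpha-D-glucopyranoside in citrate buffer pH 5.0, 20 min at room temperature, stopped at pH 10; fluorescence 365/440 nm, compounds 0.7 nM–77 uM, AC50 from Hill fits.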

Test [10] in a line: Cytotoxicity counterscreen for NFkB agonists and antagonists (AID 624476).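 Also: cells exposed to compound for 48 hours.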
A short description of test [11]: qHTS Assay for Identification of Small Molecule Agonists for NFkB Signaling Pathway. (AID 624478).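 Also: compounds tested together with TNF alpha at its EC50 of 10 pM.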 In a few lines:
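ME-180 cervical carcinoma, stable NFkB-RE beta-lactamase reporter; 1000 cells/well, overnight attachment; cpd + TNF alpha 10 pM final, 5 h 37 C; LiveBLAzer 2 h RT; FRET 460/530 nm, ex 405 nm.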

A short description of test [12]: qHTS Assay for Identification of Small Molecule Antagonists for NFkB Signaling Pathway. (AID 624479; calls by dose curve;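 also: pathway stimulated with TNF alpha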).
The target in test [13] is Tyrosyl-DNA phosphodiesterase 1 (Homo sapiens) (UniProt Q9NUW8). Description: Confirmation Assay for Inhibitors of Tyrosyl-DNA Phosphodiesterase (TDP1) (AID 489007). Also: potency is read from the fitted curve at half-maximal effect; nearly all actives have a fitted effect of over 40% in size. To be noted: recombinant human TDP1 enzymatic activity, dose-response. In a few lines:
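Tdp1 1 nM + cpd, 15 min RT; add biotin/phosphotyrosine-FITC oligo 15 nM, 5 min RT; add AS donor/acceptor beads 10 ug/ml, 10 min RT; read AlphaScreen. No-enzyme wells = max signal.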

A number with no mark means an inactive call. Results filed as inconclusive are left out. A call without a number means that no potency is given here. Activity calls are given as the source filed them. Unless noted, calls follow the shape of the dose curve; as a rule, active = well fitted curve in the direction sought with a large enough effect; inconclusive = small, poorly fitted or top-dose-only effect, or another doubt; inactive = no such curve, though single readings can be large; an effect the other way counts as inactive or inconclusive.

Sequence of Cytochrome P450 2C19 (Homo sapiens) (P33261 whole entry, looked up): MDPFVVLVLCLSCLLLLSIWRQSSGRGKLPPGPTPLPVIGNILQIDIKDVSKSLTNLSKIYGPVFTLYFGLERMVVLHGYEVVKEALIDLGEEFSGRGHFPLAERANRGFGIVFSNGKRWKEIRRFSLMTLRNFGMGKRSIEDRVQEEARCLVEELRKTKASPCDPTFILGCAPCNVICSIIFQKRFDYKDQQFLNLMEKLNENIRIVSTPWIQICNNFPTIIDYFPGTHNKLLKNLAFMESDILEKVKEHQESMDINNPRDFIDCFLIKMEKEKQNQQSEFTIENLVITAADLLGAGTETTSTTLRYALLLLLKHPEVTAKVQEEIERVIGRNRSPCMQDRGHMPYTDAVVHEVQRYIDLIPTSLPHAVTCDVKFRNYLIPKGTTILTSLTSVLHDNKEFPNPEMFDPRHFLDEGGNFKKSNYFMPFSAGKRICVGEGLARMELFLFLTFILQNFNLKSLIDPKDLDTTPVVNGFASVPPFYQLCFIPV
Sequence of DNA dC->dU-editing enzyme APOBEC-3G (Homo sapiens) (Q9HC16 whole entry, looked up): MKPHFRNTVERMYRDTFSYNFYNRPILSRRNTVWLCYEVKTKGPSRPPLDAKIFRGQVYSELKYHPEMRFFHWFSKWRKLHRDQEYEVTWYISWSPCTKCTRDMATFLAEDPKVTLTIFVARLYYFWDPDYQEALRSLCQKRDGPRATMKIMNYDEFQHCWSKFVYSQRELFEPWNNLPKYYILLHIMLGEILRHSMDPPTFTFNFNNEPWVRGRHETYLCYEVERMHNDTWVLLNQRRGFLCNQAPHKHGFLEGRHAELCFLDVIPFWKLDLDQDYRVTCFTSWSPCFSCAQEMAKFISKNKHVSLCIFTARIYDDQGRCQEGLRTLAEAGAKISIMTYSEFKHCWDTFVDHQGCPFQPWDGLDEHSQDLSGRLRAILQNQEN
Sequence of Tyrosyl-DNA phosphodiesterase 1 (Homo sapiens) (Q9NUW8 whole entry, looked up): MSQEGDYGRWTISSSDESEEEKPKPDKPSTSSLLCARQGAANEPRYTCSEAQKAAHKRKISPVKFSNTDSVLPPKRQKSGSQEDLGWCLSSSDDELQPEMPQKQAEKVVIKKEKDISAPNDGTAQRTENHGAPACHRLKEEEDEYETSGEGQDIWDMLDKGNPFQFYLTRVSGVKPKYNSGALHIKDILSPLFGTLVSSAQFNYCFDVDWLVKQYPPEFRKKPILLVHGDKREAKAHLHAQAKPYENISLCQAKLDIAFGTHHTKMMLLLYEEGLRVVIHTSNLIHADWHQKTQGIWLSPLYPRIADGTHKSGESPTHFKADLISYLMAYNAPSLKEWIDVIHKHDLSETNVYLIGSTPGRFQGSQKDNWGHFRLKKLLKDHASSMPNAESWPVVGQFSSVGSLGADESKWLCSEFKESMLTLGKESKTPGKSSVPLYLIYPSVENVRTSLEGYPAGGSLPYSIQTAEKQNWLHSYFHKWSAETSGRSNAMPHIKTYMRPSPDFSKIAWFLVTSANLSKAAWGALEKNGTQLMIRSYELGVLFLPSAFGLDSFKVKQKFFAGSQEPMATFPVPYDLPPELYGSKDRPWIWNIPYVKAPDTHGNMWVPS
Sequence of Pyruvate kinase PKM (Homo sapiens) (P14618 whole entry, looked up): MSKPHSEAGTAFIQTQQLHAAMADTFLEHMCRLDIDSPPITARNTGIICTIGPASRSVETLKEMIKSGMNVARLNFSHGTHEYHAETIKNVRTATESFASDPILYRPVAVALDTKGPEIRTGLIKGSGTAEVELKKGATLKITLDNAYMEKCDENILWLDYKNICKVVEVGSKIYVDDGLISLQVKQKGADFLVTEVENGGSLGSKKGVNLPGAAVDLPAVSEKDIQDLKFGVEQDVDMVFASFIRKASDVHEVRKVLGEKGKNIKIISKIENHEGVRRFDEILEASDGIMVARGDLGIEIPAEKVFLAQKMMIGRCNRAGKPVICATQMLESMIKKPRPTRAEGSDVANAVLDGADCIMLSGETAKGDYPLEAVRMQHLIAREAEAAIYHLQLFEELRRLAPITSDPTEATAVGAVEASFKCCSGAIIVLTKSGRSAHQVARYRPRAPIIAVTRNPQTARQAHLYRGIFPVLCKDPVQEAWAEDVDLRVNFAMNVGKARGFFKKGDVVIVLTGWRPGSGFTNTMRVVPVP
Sequence of Alpha-galactosidase A (Homo sapiens) (P06280 whole entry, looked up): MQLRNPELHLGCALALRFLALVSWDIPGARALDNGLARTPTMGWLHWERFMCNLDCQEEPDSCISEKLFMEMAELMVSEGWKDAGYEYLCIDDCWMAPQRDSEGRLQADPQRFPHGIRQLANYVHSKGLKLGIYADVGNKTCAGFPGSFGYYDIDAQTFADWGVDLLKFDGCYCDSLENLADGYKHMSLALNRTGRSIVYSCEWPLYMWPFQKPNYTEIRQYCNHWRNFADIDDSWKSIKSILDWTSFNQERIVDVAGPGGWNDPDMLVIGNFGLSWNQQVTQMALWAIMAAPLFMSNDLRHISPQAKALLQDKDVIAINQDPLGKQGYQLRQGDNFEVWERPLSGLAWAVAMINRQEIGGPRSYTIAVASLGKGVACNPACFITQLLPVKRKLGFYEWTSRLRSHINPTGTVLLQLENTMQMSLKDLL
Sequence of Guanine nucleotide-binding protein G(i) subunit alpha-1 (Homo sapiens) (P63096 whole entry, looked up): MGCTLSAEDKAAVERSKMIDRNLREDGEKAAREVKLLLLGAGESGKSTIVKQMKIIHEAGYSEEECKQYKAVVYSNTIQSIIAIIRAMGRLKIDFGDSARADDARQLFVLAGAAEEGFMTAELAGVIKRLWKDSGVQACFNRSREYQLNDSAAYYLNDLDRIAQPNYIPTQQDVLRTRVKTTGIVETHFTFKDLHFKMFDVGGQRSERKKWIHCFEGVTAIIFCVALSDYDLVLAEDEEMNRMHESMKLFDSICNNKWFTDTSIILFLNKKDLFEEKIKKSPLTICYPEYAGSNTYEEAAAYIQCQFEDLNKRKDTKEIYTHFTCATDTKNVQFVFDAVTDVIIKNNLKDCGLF
Sequence of Pyruvate kinase (Leishmania mexicana) (Q27686 2-499 E452W): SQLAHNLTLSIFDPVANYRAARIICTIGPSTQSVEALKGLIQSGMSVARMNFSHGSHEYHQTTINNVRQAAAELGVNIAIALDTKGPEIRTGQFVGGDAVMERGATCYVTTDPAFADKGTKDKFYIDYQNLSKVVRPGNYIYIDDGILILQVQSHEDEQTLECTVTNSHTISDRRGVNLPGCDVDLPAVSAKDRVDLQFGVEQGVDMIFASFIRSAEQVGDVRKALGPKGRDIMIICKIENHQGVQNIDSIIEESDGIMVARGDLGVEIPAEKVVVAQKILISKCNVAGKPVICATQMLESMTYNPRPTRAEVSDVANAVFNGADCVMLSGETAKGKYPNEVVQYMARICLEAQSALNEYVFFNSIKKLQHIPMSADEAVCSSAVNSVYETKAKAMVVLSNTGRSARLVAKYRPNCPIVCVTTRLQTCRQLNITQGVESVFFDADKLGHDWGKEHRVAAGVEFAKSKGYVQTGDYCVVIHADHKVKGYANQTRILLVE

In the case of `CC=C(/C(=C/C)c1ccc(O)cc1)c1ccc(O)cc1`, in test [1], the Potency is 3.16 µM (active).

`C=C(C)[C@H]1CC[C@]2(CO)CC[C@]3(C)[C@@H](CC[C@H]4[C@@]5(C)CC[C@@H](O)C(C)(C)[C@@H]5CC[C@@]43C)[C@H]12`: in [2], the Potency is 1.26 µM (active).

`Nc1ncnc2c1ncn2[C@@H]1O[C@H](COP(=O)(O)O)[C@@H](O)[C@@H]1O`: the Potency entry in [1] was “inactive”.

As to `C[C@@H]1Cc2ccccc2N1NC(=O)c1ccc(Cl)c(S(N)=O)c1` (stereo partly specified), the activation in test [2] was 7.68%.

For `O=C(O)[C@@H]1[C@@H]2C[C@H]3c4[nH]c5ccccc5c4CCN3C[C@@H]2CC[C@@H]1O`, in [1], the Potency entry was “inactive”.

Turning to `C[N+]1(C)C[C@@H](O)C[C@@H]1C(=O)[O-]`, the Potency result in test [1] was “inactive”.

Take `NC(=O)c1ccc[n+]([C@@H]2O[C@H](COP(=O)([O-])OP(=O)(O)OC[C@H]3O[C@@H](n4cnc5c(N)ncnc54)[C@@H](O)[C@@H]3O)[C@@H](O)[C@@H]2O)c1`: the Potency entry in test [1] is “inactive”.

Consider `CC(=O)N[C@H](CS)C(=O)O`, for which the Potency entry in test [1] was “inactive”.

`FC(F)(F)c1ccccc1-c1ccc2ncnc(NC3CCNCC3)c2c1`: the Potency in test [1] is 3.98 µM (active). Besides, the activation in [2] is -6.93%.

For `COc1ccc(-c2cc(=O)c3c(O)cc(O)cc3o2)cc1`, the call in test [3] was inactive.

Take `CS(=O)(=O)Nc1cccc(-c2nc(Nc3ccc(F)cc3)c3ccccc3n2)c1`: the Potency in test [1] was 7.94 µM (active).

`C/C(=C\CNc1ncnc2nc[nH]c12)CO`: the Potency entry in test [1] was “inactive”. The result in test [3] was inactive.

Turning to `COc1cccc(-c2nc(NCCc3c[nH]c4ccc(OC)cc34)c3ccccc3n2)c1`, the Potency in test [1] is 1.58 µM (active).

As for `COc1cc2ccc(=O)oc2c(O)c1O`, the call in [3] was inactive.

Take `C[C@@H](CN1c2ccccc2Sc2ccccc21)N(C)C`: the call in test [4], in test [5], in [6], in [7], in test [8] and in test [9] was inactive.

As to `Cc1ccnc(N)c1`, in test [3], the call was inactive.

Take `CN1[C@H](CC(=O)c2ccccc2)CCC[C@H]1C[C@@H](O)c1ccccc1`: the Potency entry in [1] was “inactive”. Moreover, the result in test [3] was inactive.

Regarding `C[C@@](N)(C(=O)O)c1cccc(CC(=O)O)c1`, in [3], the result was inactive.

With `NCCC(=O)N[C@@H](Cc1cnc[nH]1)C(=O)O`, the Potency result in [1] is “inactive”. Also, the call in [3] was inactive.

As to `O=c1cc(-c2cccc(O)c2)oc2cc(O)ccc12`, the Potency result in test [1] is “inactive”. Moreover, the molecule was called inactive in test [3].

Take `COc1ccc2c(c1)N(C[C@@H](C)CN(C)C)c1ccccc1S2`: the activation in [2] was -28.7%.

For the molecule `CCC(C)(C)C(=O)O[C@@H]1C[C@H](C)C=C2C=C[C@H](C)[C@@H](CC[C@H]3C[C@@H](O)CC(=O)O3)[C@H]21`, the call in [10], in [11] and in test [12] was inactive.

As to `Cc1cc2ccc(=O)oc2cc1OC[C@@H](O)C(C)(C)O`, the Potency result in test [1] was “inactive”. The outcome in test [3] was inactive.

As to `CC/C=C\C[C@H]1C(=O)CC[C@@H]1CC(=O)O`, in test [1], the Potency entry is “inactive”. In test [3], the outcome was inactive.

As for `Cc1cc(O)c(C=O)c2c1C(=O)Oc1c(C)c(O)c3c(c1O2)C(O)OC3=O` (stereo unspecified), the Potency in test [13] was 5.62 µM (active).

Turning to `C[C@]1(c2ccccc2)OC(C(=O)O)=CC1=O`, the call in [3] was inactive.

For the molecule `Cc1cc(O)c(C=O)c2c1C(=O)Oc1c(COC(=O)/C=C/C(=O)O)c(O)c(C(=O)O)c(C)c1O2`, the Potency in test [13] is 3.16 µM (active).

As for `Nc1ncnc2c1nc(Br)n2[C@H]1O[C@H]2COP(=O)(O)O[C@H]2[C@@H]1O`, in test [3], the call was inactive.

Regarding `COc1c(O)cc(O)cc1O`, in [13], the Potency is 8.91 µM (active).

As to `CC1=C(CCC(=O)O)c2cc3nc(cc4[nH]c(cc5[nH]c(cc1n2)c(C)c5C(C)O)c(C)c4C(C)O)C(C)=C3CCC(=O)O` (stereo unspecified), the Potency in test [13] was 6.31 µM (active).

`C[C@@H]1O[C@@H](O[C@H]2[C@H](Oc3cc(O)c4c(c3)O[C@H](c3ccc(O)cc3)CC4=O)O[C@H](CO)[C@@H](O)[C@@H]2O)[C@H](O)[C@H](O)[C@H]1O`: in test [3], the molecule was called inactive.

With `COC(=O)[C@H]1[C@@H]2C[C@@H]3c4[nH]c5ccccc5c4CCN3C[C@H]2CC[C@H]1O`, the molecule was called inactive in [3].
